Only some compounds are listed: those with a hit (about 11% of all), similar ones and a draw of the others.
3T3 cytotox – NIH 3T3 cell cytotoxicity. NIH 3T3 viability, CellTiter-Glo ATP luminescence, 48-72 h. Potency, µM (titrated, usually from 96.7 µM), for inactives: at the highest dose activity change, negative = cytotoxicity, hits mostly inhibitors. AID 1345082. 94,000 compounds, 4.3% hits; note: nearly all actives have a fitted effect of over 55% in size
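Cells were seeded at 400 per well, treated with pin-transferred compound, and kept 48 or 72 hr at 37 °C before CellTiter-Glo addition and luminescence imaging of cellular ATP.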
hNpr1 antagonist – blocks ANP-stimulated signaling of human Npr1 receptor | P16066 | HEK293 hNpr1 GloSensor cGMP, ANP-stimulated luminescence | Potency, µM (highest dose often 46.3 µM), for the others: top-dose activity change, negative = inhibition, most hits filed as inhibitors | 76,000 compounds, 1.6% hits | AID 1347048; calls by dose curve; note: nearly all actives have a fitted effect of over 60% in size
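HEK293 cells stably expressing human Npr1 and cGMP GloSensor pGS-40F, loaded 2 h with 2% GloSensor reagent, given compound 30 min at room temperature. Luminescence read before and 20 min after 0.1 nM hNppA.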
HEK293 tox – kills HEK 293 cells | 94,000 compounds, 6.6% hits | Potency, µM (series often up to 115 µM), inactives show top-dose activity change, negative = cytotoxicity, usual class: inhibitors | HEK 293 viability, ATP luminescence (CellTiter-Glo), 48-72 h; note: nearly all actives have a fitted effect of over 60% in size
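Viability of HEK 293 cells, plated at 250 cells/well, was judged by cellular ATP after compound treatment for 48 or 72 hr. Luminescence was imaged 10 min after CellTiter-Glo addition at room temperature.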
Luciferase inh – blocks purified firefly luciferase enzyme activity; P08659; purified P. pyralis luciferase, luminescence, biochemical; Potency, µM (series often up to 115 µM), actives largely listed as inhibitors; 76,000 compounds, 2.5% hits; AID 1347043; note: nearly all actives have a fitted effect of over 65% in size
Target sequence (P08659 whole entry, looked up): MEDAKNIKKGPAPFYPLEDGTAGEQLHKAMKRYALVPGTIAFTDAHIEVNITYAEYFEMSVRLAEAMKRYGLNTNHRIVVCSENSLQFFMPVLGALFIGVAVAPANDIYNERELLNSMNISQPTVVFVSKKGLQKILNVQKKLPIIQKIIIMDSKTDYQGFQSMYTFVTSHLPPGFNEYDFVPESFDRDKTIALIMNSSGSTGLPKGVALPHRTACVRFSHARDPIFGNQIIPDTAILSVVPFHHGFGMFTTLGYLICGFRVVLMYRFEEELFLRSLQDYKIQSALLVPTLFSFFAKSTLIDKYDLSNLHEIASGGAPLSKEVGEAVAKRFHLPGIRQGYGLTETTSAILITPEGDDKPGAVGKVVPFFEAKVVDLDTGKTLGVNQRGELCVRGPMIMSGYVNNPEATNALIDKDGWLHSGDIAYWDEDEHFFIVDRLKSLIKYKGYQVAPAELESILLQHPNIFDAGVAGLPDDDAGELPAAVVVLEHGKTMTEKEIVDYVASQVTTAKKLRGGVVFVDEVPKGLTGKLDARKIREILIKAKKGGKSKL
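Luminescence read by CCD imager after adding enzyme (10nM final) to wells holding compound, titrated in qHTS. Substrates 10uM each D-luciferin and ATP; buffer 50mM Tris acetate pH 7.5, 10mM Mg acetate, Tween-20, BSA.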
* hit, by the source's call; i = inactive; ? = inconclusive; nt = no result shown; [ ] = dose if it differs, or a comment. Unless noted, calls come from the whole dose curve; as a rule, active = well fitted curve in the direction sought with a large enough effect; inconclusive = small, poorly fitted or top-dose-only effect, or another doubt; inactive = no such curve, though single readings can be large; an effect the other way counts as inactive or inconclusive. % is set by controls: 0 for no effect and ±100 for the full control effect; potency is the fitted concentration of half-maximal effect.

SMILES	3T3 cytotox	hNpr1 antagonist	HEK293 tox	Luciferase inh
O=C(COc1ccccc1)NCCn1cccc1-c1nc(-c2ccc3c(c2)OCO3)no1	2.3%	-17.5%	-2.7%	?
O=C1[C@@H]2C[C@@H](CN2Cc2nccs2)Oc2ccccc2N1Cc1ccc(OC(F)(F)F)cc1	?	-29.7%	?	i
Clc1ccccc1C1(c2ccnc(-c3ccccn3)n2)CCNCC1	?	1.4%	?	i
COc1ccc(Nc2ccnc(N3CCC(NC(=O)C4CCCC4)CC3)n2)cc1	?	nt	50.1µM*	nt
COc1cccc(-c2cccc(CN)c2)c1	?	nt	-26.1%[172 µM]	nt
c1ccc(CN2C[C@@H]3CC[C@H](C2)N(Cc2ccc4nsnc4c2)C3)nc1	?	-1.0%	?	i
Cc1nc(C)c(C(=O)N2CC(Oc3ccc(-c4nc(-c5ccccc5)no4)cc3)C2)s1	-14.1%	-8.3%	?	12.6µM*
O=c1c2c(CO)c(-c3ccc(F)cc3)nn2ccn1Cc1ccc(F)cc1	-26.3%	?	?	i
O=C(c1ccc2c(c1)OCO2)N1CCCC(n2cc(-c3nc(C4CC4)no3)nn2)C1 (centres undefined)	?	-4.1%	?	i
CC1=C[C@@H](CNC2CCOCC2)[C@H](C(C)C)C[C@H]1Cc1nc2ccccc2n1C	?	-22.6%[70.6 µM]	?	i
COc1ccc(-c2nc3ccc(-c4ccc5c(c4)OCO5)cc3o2)c(OC)c1OC	?	-7.1%	?	12.6µM*
CC(C)CC(=O)N1CCC(N2C(=O)C3(CCCC3)C2c2ccccc2)CC1 (centres undefined)	44.7µM*	-3.2%	?	i
COc1ccccc1C(=O)NC1CCCN(c2cc(-c3ccc(F)cc3)[nH]n2)C1 (centres undefined)	?	-17.5%	?	?
Cc1nc(CN2Cc3nc(N(C)c4ccccc4)ccc3OCC2=O)cs1	?	?	?	i
CCOc1ccccc1C(=O)N1CCC[C@H]1c1nc(-c2ccc(F)cc2)no1	?	-1.1%	35.5µM*	i
Cc1cc(C)cc(-c2ccc(CN3CCCC(NC(=O)c4ccccn4)C3)cc2)c1 (centres undefined)	14.1µM*	nt	?	nt
O=C(C1CC=CC1)N1CCC(N2C(=O)C(OCC3CC3)C23CCCCC3)CC1 (centres undefined)	-18.4%	0.9%	?	i
CC1CCN(CC2CCCN(C(=O)C3(c4ccccc4)CC3)CC2)CC1 (centres undefined)	-21.5%	3.6%	?	i
CN1Cc2cccn2CC1CNC(=O)c1cccs1 (centres undefined)	-18.3%	3.7%	-6.0%	i
CCN1c2cc(C(=O)N3CCN(c4ccccc4F)CC3)ccc2C(=O)N2CCCCC21 (centres undefined)	-14.9%	0.0%	?	i
CCNCc1ccc(-c2ccc(Cl)cc2)o1	?	3.5%	?	i
CC(C)Oc1ccc(C(=O)N2Cc3cnn(Cc4ccc(F)cc4)c3C2)cc1	?	?	?	i
O=C(c1ccoc1)N1CCC2(CC1)N=C(c1cccc(Br)c1)NO2	-17.5%	-1.0%	-8.2%	i
Cn1cc(CN2CCC(C(O)c3cccnc3)CC2)c(-c2ccc(C3CCCCC3)cc2)n1 (centres undefined)	79.4µM*	5.6%	79.4µM*	i
Fc1ccc(OC2CN(Cc3ccccc3)C2)cc1F	-16.1%[138 µM]	nt	-26.9%[172 µM]	nt
SMILES	3T3 cytotox	hNpr1 antagonist	HEK293 tox	Luciferase inh
CC(C)CC(=O)NC1CCCc2c1[nH]c1ccc(Cl)cc21 (centres undefined)	20µM*	-12.5%	?	i
Cc1ccccc1C(=O)N1CCCC(N2C(=O)c3c(c(C)nn3-c3ccccc3)C2C(C)C)C1 (centres undefined)	39.8µM*	nt	22.4µM*	nt
O=C(NCC1CCCCC1)c1ccc2c(c1)N(S(=O)(=O)c1ccccc1)CC2	39.8µM*	-4.5%	?	i
COCCN1Cc2ccc(Nc3ccc(OC)cc3)nc2C(C)(C(=O)Nc2ccccc2)C1 (centres undefined)	?	3.9%	?	?
CSCCNC(=O)C1CCCN(c2nccc(Nc3ccccc3F)n2)C1 (centres undefined)	25.1µM*	nt	?	nt
CN1CCN(Cc2ccc(Nc3cnc4ccc(N5CCOCC5)nn34)cc2)CC1	-31.1%[138 µM]	-1.1%[70.6 µM]	?	i
Cc1noc(-c2ccc(N3CCN(C/C=C/c4ccccc4)CC3)nc2)n1	?	2.3%	?	i
O=[S+]1([O-])NC2(CCN(Cc3ccc(C(F)(F)F)cc3)C2)CNc2ccccc21 (centres undefined)	?	?	44.7µM*	i
COc1cccc(CN2C(=O)OC3(CCN(C(=O)c4ccn(C)n4)CC3)C2(C)c2cccnc2)c1 (centres undefined)	35.5µM*	1.0%	-21.2%	i
CN1CCCN(S(=O)(=O)c2cccc(Br)c2)c2ccccc21	?	-22.6%	39.8µM*	i
CNC(=O)[C@@H](c1ccc(OC)cc1)N1CCC[C@H]1C(=O)NCC1CCCCC1	100µM*	-0.2%[70.6 µM]	?	i
O=C(O)C1CCc2sc(C(=O)N3CCCC3)cc2C1 (centres undefined)	?	-7.1%	-8.8%	i
CCCc1noc(-c2ccn3c(CNC(=O)c4ccc(CC)cc4)nnc3c2)n1	-23.0%	0.3%	-2.1%	i
O=C(C1CCCN(Cc2cccc(-c3ccsc3)c2)C1)N1CCC(Cc2ccccc2)CC1 (centres undefined)	?	nt	39.8µM*	nt
COc1ccccc1C(=O)N1CCC(N2C(=O)c3c(c(C)nn3-c3ccccc3)C2C)CC1 (centres undefined)	?	nt	39.8µM*	nt
CC(C)(C)C(=O)N1CC[C@@H](CC(=O)O)[C@@H](CC2=NCCc3ccc(C(C)(C)C)cc32)C1	100µM*	5.9%[70.6 µM]	-25.0%[172 µM]	i
N#Cc1ccc(CN2CCC3(COc4ccccc4C(=O)N3)C2)cc1 (centres undefined)	31.6µM*	?	63.1µM*	i
COc1cc(NC(=O)Cn2ccn3nc(-c4ccccc4)c(CO)c3c2=O)cc(OC)c1OC	?	-1.4%	31.6µM*	i
CC(C)c1cccc(NC(=O)c2cc3n(n2)CC(c2ccc(Cl)cc2)OC3)c1 (centres undefined)	-29.3%	-2.6%	?	i
Cc1ccccc1CN1Cc2nc(-c3ccsc3)ccc2OCC1=O	?	-18.0%[70.6 µM]	89.1µM*	i
COc1ccc(CC(=O)N2CC(N3C(=O)c4c(c(C)nn4-c4ccccc4)C3C)C2)cc1 (centres undefined)	?	nt	39.8µM*	nt
COc1ccccc1C(=O)NC1CCCc2c1[nH]c1c(Cl)cccc21 (centres undefined)	?	5.0%	?	i
Cc1noc(C)c1-c1cc(-c2ccc(CN(C)C)cc2)cn2cncc12	28.2µM*	0.5%[70.6 µM]	?	i
CN(Cc1ccc(N2CCNC2=O)cc1)CC1CCCN(CCc2ccc(F)cc2)C1 (centres undefined)	?	3.9%	?	i

From PubChem BioAssay
